Screening data (PubChem BioAssay)
IL1B secr inh: qHTS for Inhibitors of Inflammasome Signaling: IL-1-beta AlphaLISA Primary Screen; THP-1 LPS/ATP IL-1B secretion, AlphaLISA, 16 h; active compounds read low; activity change, % at 57.5 µM; actives 4.7% (n = 360,000); AID 743279, 2014; in the data active = activity change below about -50%; inconclusive = mostly about -30% to -49%
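Secreted IL-1B measured by AlphaLISA bead assay after 16 h compound exposure of THP-1 cells; compounds (final up to 57.5 uM) added 1 h before LPS (250 ng/mL) and ATP (1.25 mM) stimulation; lower signal means less secretion.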
DT40 TDP1 no CPT: qHTS for Inhibitors of human tyrosyl-DNA phosphodiesterase 1 (TDP1): qHTS in cells in absence of CPT. actives 15% (n = 420,000). DT40 Tdp1-/- hTDP1 cells, no CPT, ATP luminescence, 48 h. AID 686978, 2013. Potency, µM (series often up to 46.2 µM), for the others: at the top dose activity change, negative = growth inhibition, hits mostly inhibitors; also: potency is read from the fitted curve at half-maximal effect; nearly all actives have a fitted effect of over 55% in size
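Compound effects on proliferation are scored in DT40 Tdp1-/-;hTDP1 cells in the absence of CPT. ATP levels (CellTiter-Glo luminescence) are recorded after a ≥48 hr, 37 °C incubation.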
TDP1 cell CPT: qHTS for Inhibitors of human tyrosyl-DNA phosphodiesterase 1 (TDP1): qHTS in cells in presence of CPT; chicken DT40 Tdp1-/-;hTDP1 cells + 20 nM CPT, ATP luminescence, 48 h; Potency, µM (top dose mostly 46.2 µM), for the others: top-dose activity change, negative = growth inhibition, most hits filed as inhibitors; actives 12% (n = 420,000); AID 686979, 2013; also: potency is read from the fitted curve at half-maximal effect; nearly all actives have a fitted effect of over 55% in size
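Cell growth measured by CellTiter-Glo luminescence after a minimum 48 h, 37 C compound exposure with 20 nM CPT in Tdp1-knockout DT40 cells stably expressing hTDP1, seeded 400/well; qHTS titration format.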
Six1-Eya2 blk: qHTS Assay for Inhibitors of the Six1/Eya2 Interaction; AlphaScreen GST-Six1/His-Eya2 binding, biochemical; active compounds read low; activity change, % (concentration not given with the values); AID 651725, 2012; Homeobox protein SIX1 (Homo sapiens) + Protein phosphatase EYA2 (Homo sapiens), …; actives 0.56% (n = 360,000); in the data active = activity change below about -65%; inconclusive = mostly about -30% to -63%
Target sequence (O00167 whole entry, looked up): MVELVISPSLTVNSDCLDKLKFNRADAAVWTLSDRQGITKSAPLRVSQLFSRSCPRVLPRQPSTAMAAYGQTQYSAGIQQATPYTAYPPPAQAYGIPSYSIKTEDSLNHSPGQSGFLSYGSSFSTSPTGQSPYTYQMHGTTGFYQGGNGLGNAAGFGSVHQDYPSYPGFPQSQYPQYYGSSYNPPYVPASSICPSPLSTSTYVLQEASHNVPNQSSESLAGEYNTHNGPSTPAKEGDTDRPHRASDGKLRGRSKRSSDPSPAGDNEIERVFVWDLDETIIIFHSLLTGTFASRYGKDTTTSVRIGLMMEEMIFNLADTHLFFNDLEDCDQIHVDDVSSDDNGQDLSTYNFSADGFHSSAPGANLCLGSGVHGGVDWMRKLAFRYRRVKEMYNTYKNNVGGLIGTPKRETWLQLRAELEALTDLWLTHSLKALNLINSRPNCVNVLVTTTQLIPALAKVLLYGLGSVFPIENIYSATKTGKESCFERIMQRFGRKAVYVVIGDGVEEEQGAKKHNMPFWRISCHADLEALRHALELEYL
Target sequence (Q15475 whole entry, looked up): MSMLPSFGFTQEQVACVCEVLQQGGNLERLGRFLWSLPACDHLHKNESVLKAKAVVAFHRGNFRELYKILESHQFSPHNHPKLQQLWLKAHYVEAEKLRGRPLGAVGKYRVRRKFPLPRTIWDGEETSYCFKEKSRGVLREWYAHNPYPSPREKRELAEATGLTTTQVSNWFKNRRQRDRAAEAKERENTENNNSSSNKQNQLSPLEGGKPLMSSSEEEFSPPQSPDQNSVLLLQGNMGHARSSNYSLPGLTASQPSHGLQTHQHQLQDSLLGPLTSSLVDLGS
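Six1/Eya2 binding was read as AlphaScreen signal after compounds were pinned into GST-Six1 plus His-tagged Eya2 (5X stock 250/500 nM) in pH 8.0 Tris/NaCl/TCEP buffer, beads added, then incubated 1 h, 37 C, dark.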
CtBP-E1A inh: qHTS Assay for Inhibitors of the CtBP/E1A Interaction. AlphaScreen GST-E1A/His-CtBP binding, 1536-well; active compounds read low. activity change, % (concentration not given with the values). actives 0.49% (n = 340,000); in the data active = activity change below about -65%; inconclusive = mostly about -30% to -63%
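In 5 uL wells, 23 nL compound meets equimolar GST-E1A and His-CtBP (5X stock 125 nM each) for 2 h, 37 °C. Beads (5X, 50 ug/mL) then 1 h, 37 °C, dark.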
TDP1 inh: qHTS Assay for Inhibitors of Tyrosyl-DNA Phosphodiesterase (TDP1). recombinant TDP1, AlphaScreen DNA substrate cleavage. Tyrosyl-DNA phosphodiesterase 1 (Homo sapiens), Q9NUW8. AID 485290, 2010. Potency, µM (series often up to 130 µM), inactives show at the highest dose activity change, negative = inhibition, hits mostly inhibitors. actives 0.28% (n = 350,000); also: potency is read from the fitted curve at half-maximal effect; nearly all actives have a fitted effect of over 40% in size
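Recombinant E. coli-expressed Tdp1 (1 nM) preincubated with compound 15 min at RT, then 5'-biotin/3'-phosphotyrosine-FITC DNA substrate (15 nM) added for 5 min. AlphaScreen beads (10 ug/ml) added, 10 min RT; tyrosine-FITC cleavage read as signal loss.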
An asterisk follows results filed as active; ? = inconclusive; nt = no result given; [ ] = another dose, or the depositor's remark. In the library only some 18% were active in any assay of this set; here they are far more common. Unless noted, calls follow the shape of the dose curve; as a rule, active = well fitted curve in the direction sought with a large enough effect; inconclusive = small, poorly fitted or top-dose-only effect, or another doubt; inactive = no such curve, though single readings can be large; an effect the other way counts as inactive or inconclusive. % is scaled to controls: 0 for no effect and ±100 for the full control effect.

SMILES | IL1B secr inh | DT40 TDP1 no CPT | TDP1 cell CPT | Six1-Eya2 blk | CtBP-E1A inh | TDP1 inh
CCN(CC)S(=O)(=O)c1cc(C(=O)Oc2ccccc2OC)ccc1OC | 21 | -1% | -24% | -3 | 4 | 2%
CCc1ccc(NCCC(=O)c2ccc(Cl)cc2)cc1 | -22 | 16µM* | 21µM* | -2 | -4 | 0%
O=C1c2ccccc2-c2nnc(-c3ccc(F)cc3)cc21 | 13 | 9.2µM* | ? | 1 | -1 | -8%
CCc1cccc(CC)c1NC(=O)CSc1nc2ccc(N3C(=O)C4C(C3=O)[C@H]3C=C[C@@H]4C3)cc2s1 (stereo not given in full) | -6 | 8.2µM* | ? | 3 | 3 | 2%
O=C(c1n[nH]c(=O)c2ccccc12)N1CCN(S(=O)(=O)c2ccccc2Cl)CC1 | -9 | ? | ? | 10 | nt | 3%
C=CCn1c(=NC(=O)C2COc3ccccc3O2)sc2cccc(OC)c21 (stereo not given) | 0 | 23µM* | ? | 1 | -14 | -2%
CCCCOc1cccc(OCC(=O)Nc2nc3ccccc3[nH]2)c1 | 1 | ? | 21µM* | 17 | 0 | 0%
Cc1cccc(-c2cc3nc(C)c(C)c(NCCCn4ccnc4)n3n2)c1 | nt | 15µM* | ? | -26 | -25 | nt
O=c1cc(-c2ccccc2)oc2c1ccc1ccccc12 | nt | ? | 14% | nt | nt | 13%[56.1 µM]
CCO[C@H]1OC(C(=O)N2CCCCCCC2)=C[C@@H](c2coc3ccccc3c2=O)[C@@H]1CCCO | -24 | ? | ? | 9 | 3 | 6%
CC(=O)c1sc(N/N=C\c2cccc(Br)c2)nc1C | -66* | ? | ? | 2 | -7 | 3%
O=C(NCC1CC1)c1ccc(-n2ccnc2)c2ccoc12 | 6 | -2% | -14% | -16 | -4 | nt
CCc1ccc(NC(=O)c2c(Cl)nc(C)c(Cl)c2C)cc1 | -1 | 26µM* | ? | 5 | 0 | 1%
CCN(CC(=O)Nc1ccc(NC(C)=O)cc1)C(=O)c1cccc(Oc2ccccc2)c1 | -7 | -7% | 13% | -2 | -4 | 4%[0.505 µM]
O=C(COC(=O)/C=C/c1ccc(S(=O)(=O)N2CCOCC2)cc1)NCc1ccccc1 | -26 | 13µM* | 7.3µM* | 8 | 8 | -8%
CCC(C)NC(=O)c1c2c(nc3ccccc13)C(=O)N(C1CCCCC1)C2 (stereo not given) | nt | -24% | -13% | nt | nt | 1%
CC(C)c1cc(C(=O)NC(C)c2ccccc2)no1 (stereo not given) | nt | -6% | 0% | nt | nt | 4%
Cc1cccn2c(Nc3ccccc3)c(-c3ccc(N4CCOCC4)cc3)nc12 | nt | 5.8µM* | ? | nt | nt | 6%
COc1cccc(C2CC(c3c(-c4ccccc4)c4cc(Cl)ccc4[nH]c3=O)=NN2S(C)(=O)=O)c1OC (stereo not given) | ? | 16µM* | 21µM* | -14 | -8 | 0%
CCC(C)NC(=O)CN1C(=O)CSc2ccc(S(=O)(=O)N3CCCC3)cc21 (stereo not given) | -1 | 21% | 2% | 8 | -3 | 0%
